Here are results for 40 compounds from PubChem BioAssay (NCATS).

Results filed as inconclusive are left out. Entries that show only a call come without a potency. Activity calls are given as the source filed them. Calls follow the shape of the dose curve; as a rule, active = well fitted cell-killing curve with a large enough effect; inconclusive = small, poorly fitted or top-dose-only effect, or effect the other way; inactive = flat fitted curve, though single readings scatter.
Potency is read from the fitted curve at half-maximal effect.

This experiment can be described thus: S16 Schwann cell viability assay (CellTiter-Glo assay) (AID 624031). Also: nearly all actives have a fitted effect of over 70% in size. The settings on record: S16 rat Schwann cells viability, 24 h; series mostly up to 57.5 µM. The source says: Charcot-Marie-Tooth-Association [CMTA]
National Center for Advancing Translational Sciences [NCATS]
Charcot-Marie-Tooth (CMT) disease was first characterized by Jean-Martin Charcot and Pierre Marie in France and, independently, by Howard Henry Tooth in England in 1886. CMT is one of the most common inherited neurological diseases, affecting approximately 1 in 2,500 Americans. […] The most prevalent type of CMT is known as CMT1A and caused by a duplication of the PMP22 gene which leads to over-expression of this protein. PMP22 is a glycosylated intrinsic membrane protein accounting for 2-5% of the myelin protein content, and its over-expression results in demyelination and subsequently axonal loss.
A pair of cellular transcription-based assays was developed in the S16 rat Schwann cell lines (Hai, M., et al., 2002) stably transfected with orthogonal reporters - firefly luciferase (Fluc) and beta-lactamase (beta-Lac) - whose expression is driven by an intronic regulatory element of the PMP22 gene (Jones, E.A., et al., 2011) to recapitulate endogenous expression of PMP22. A comprehensive library of approved drugs, the NCGC Pharmaceutical Collection (Huang, R., et al., 2011), was screened in the cross-validating platform of the orthogonal reporter assays to identify drug modulators inhibitory towards PMP22 expression.
A set of counter-screens was devised to address non-specific activity of the library. An ATP-dependent CellTiter-Glo assay (developed by Promega Corp) was utilized to control cell viability. In addition, biochemical Fluc enzyme assay was performed to assess direct inhibition of the Fluc enzymatic activity.
Hai, M., Muja, N., DeVries, G.H., Quarles, R.H. and Patel, P.I. Comparative analysis of Schwann cell lines as model systems for myelin gene transcription studies. J Neurosci Res, 2002. 69(4): pp 497-508
Huang, R., Southall, N., Wang, Y., Yasgar A., Shinn P., Jadhav, A. , Nguyen, D.-T. and Austin, C.P., The NCGC pharmaceutical collection: a comprehensive resource of clinically approved drugs enabling repurposing and chemical genomics. Sci Transl Med, 2011. 3(80): p. 80ps16.
Native S16 cells were seeded in white solid-bottom 1536 well plates at between 500-750 cells/6uL in DMEM medium containing 10% FBS, w/o phenol red. After overnight incubation at 37 degree Celsius/5% C02, 23 nL of compounds or DMSO were delivered to each well using a pin tool, followed by 24h-incubation at 37 degree Celsius/5% C02. Then one volume of CellTiter-Glo assay reagent (Promega) was added to each well for cell viability measured by a ViewLux plate reader (PerkinElmer). The % activity was determined by normalizing to the average readings from wells containing no cells relative to DMSO-treated cells (0% Activity). The concentration-effect curves were then classified based on curve quality (r2), response magnitude and degree of measured activity.
A general note: ATP-based viability assays read luminescence as a measure of living cells.
For the compound `CCCOc1ccccc1-c1nc2n[nH]nc2c(=O)[nH]1`, the Potency result is “inactive”.
In the case of `CCO/C([O-])=N/c1c[n+](N2CCOCC2)no1` it was “inactive”; in that of `Cc1ccc(=O)n(-c2ccccc2)c1`, “inactive”; in that of `CCN(CC)CCNC(=O)c1cc(S(C)(=O)=O)ccc1OC`, “inactive”.
In the case of `COc1cc2c(cc1OC)-c1cc(=Nc3c(C)cc(C)cc3C)n(C)c(=O)n1CC2` it was 32.2 µM (active); in that of `NC(=O)c1cn(Cc2c(F)cccc2F)nn1`, “inactive”; in that of `C[N+](C)(C)CCCCCCCCCC[N+](C)(C)C`, “inactive”.
In the case of `CCN1CCc2nc(N)oc2CC1` it was “inactive”; in that of `O=C(CCNNC(=O)c1ccncc1)NCc1ccccc1`, “inactive”.
For `CC[N+](C)(C)c1cccc(O)c1`, the Potency entry is “inactive”.
With `CCOC(=O)c1cnc2c(cnn2CC)c1NN=C(C)C`, the Potency entry is “inactive”.
To `Cc1ccc(Cl)c(Nc2ccccc2C(=O)O)c1Cl` belongs “inactive”.
To `CCN1CCC[C@H]1CNC(=O)c1c(O)c(Cl)cc(Cl)c1OC` belongs “inactive”; to `CCOC(=O)C1=C(C)NC(C)=C(C(=O)OC)C1c1cccc(Cl)c1Cl` (stereo not given), “inactive”.
To `CN(C(=O)CCCOc1ccc2[nH]c(=O)ccc2c1)C1CCCCC1` belongs “inactive”.
`Cc1nc2c([nH]1)c(=O)n(C)c(=O)n2Cc1ccco1`: the Potency entry was “inactive”.
To `Cc1nc2sccn2c(=O)c1CCN1CCC(=C(c2ccc(F)cc2)c2ccc(F)cc2)CC1` belongs “inactive”; to `NC(Cc1ccc(Cl)cc1)C(=O)O` (stereo not given), “inactive”.
In the case of `Nc1nc(N)c2nc(-c3ccccc3)c(N)nc2n1` it was “inactive”; in that of `CC(C)(C)c1ccc(C(=O)CCCN2CCC(OC(c3ccccc3)c3ccccc3)CC2)cc1`, 20.3 µM (active); in that of `CCN(CC)CCCN(c1ccccc1)C1Cc2ccccc2C1`, 14.4 µM (active).
In the case of `FC(F)(F)c1ccccc1-n1ccnc1` it was “inactive”.
As for `OC(CCN1CCCCC1)(c1ccccc1)C1CCCCC1` (stereo not given), the Potency result is “inactive”.
In the case of `CN1CCN(C2=Nc3ccccc3Oc3ccc(Cl)cc32)CC1` it was “inactive”; in that of `CCCCCCCC/C=C\CCCCCCCC(=O)NCc1ccc(O)c(OC)c1`, “inactive”.
On to `CC(=O)Nc1nnc(S(N)(=O)=O)s1`, for which the Potency result was “inactive”.
In the case of `CNC1(C)C2CCC(C2)C1(C)C` (stereo not given) it was “inactive”; in that of `C=CCc1ccccc1OCC(O)CNC(C)C` (stereo not given), “inactive”.
To `CC(C)[N+](C)(CCOC(=O)C1c2ccccc2Oc2ccccc21)C(C)C` belongs “inactive”; to `Cc1scc2c1N(C(=O)CN1CCN(C)CC1)c1ccccc1NC2=O`, “inactive”.
In the case of `CCCN1C[C@H](CSC)C[C@@H]2c3cccc4[nH]cc(c34)C[C@H]21` it was “inactive”; in that of `CC(C)(Oc1ccc(CCNC(=O)c2ccc(Cl)cc2)cc1)C(=O)O`, “inactive”; in that of `CCCN(CCC)CCc1cccc2c1CC(=O)N2`, “inactive”.
For `COCC(=O)O[C@]1(CCN(C)CCCc2nc3ccccc3[nH]2)CCc2cc(F)ccc2[C@@H]1C(C)C`, the Potency was 10.2 µM (active).
Take `CN/C(=C\[N+](=O)[O-])NCCSCc1ccc(CN(C)C)o1`: the Potency result is “inactive”.
To `CCn1cc(C(=O)O)c(=O)c2cc3c(cc21)OCO3` belongs “inactive”; to `CCn1nc(C(=O)O)c(=O)c2cc3c(cc21)OCO3`, “inactive”.
To `CC(=O)Oc1cc(C(C)C)c(OCCN(C)C)cc1C` belongs “inactive”; to `Cc1nnc(SCC2=C(C(=O)O)N3C(=O)[C@@H](NC(=O)Cn4cnnn4)[C@H]3SC2)s1`, “inactive”; to `COc1ccc(CCN(C)CCCC(C#N)(c2cc(OC)c(OC)c(OC)c2)C(C)C)cc1OC` (stereo not given), “inactive”.
